# Bioassay records (PubChem)
# PMP22 txn = Cell-based coincidence reporter assay to measure PMP22 gene transcription in S16 Pmp22-F2sN cells - Primary screen. S16 Pmp22-F2sN Schwann cells, FLuc/NLuc coincidence luminescence, 24 h. Potency, µM (top dose mostly 57.5 µM), for inactives: top-dose activity change, negative = inhibition, usual class: inhibitors. hit rate 2% among 43,000; active means clear falling dose curves in both reporters; inconclusive means both reporters move, but less clearly or upward; inactive means either reporter flat; the % is the NLuc reporter signal; further: potency means the concentration at half of the fitted maximal effect; on the % scale 0 is the no-effect control and ±100 the full control effect
#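 Schwann cells carrying the coincidence reporter were exposed to library compounds for 24 h at 37C, then lysed and read for FLuc and, after quenching, NLuc luminescence on a CCD imager.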
# p53null 39C tox = qHTS Screen for Compounds that Selectively Target Cancer Cells with p53 Mutations: Cytotoxicity of p53 Null Cells at the Nonpermissive Temperature | AID 904, 2007 | H1299 p53-null (neo) cells, 39C, ATPlite viability, 24 h | hit rate 0.97% among 55,000 | Potency, µM (series often up to 46.1 µM), for inactives: at the top dose activity, negative = cell killing, actives largely listed as cytotoxic;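 further: potency means the concentration at half of the fitted maximal effect; 0% = DMSO only and -100% = full killing by 100 µM tamoxifen; nearly all actives have a fitted effect of over 50% in size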
#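 Temperature-shift cytotoxicity format: compound titrations on p53-null or A138V-expressing H1299 cells held 24 hr at 39C, cell ATP then measured, AC50 from Hill model.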
# S16 F2sN tox = Cell viability qHTS assay in S16 Pmp22-F2sN cells; S16 Pmp22-F2sN Schwann cells (luciferase reporters placed in the Pmp22 gene) viability, CellTiter-Glo, 24 h; Potency, µM (top dose mostly 57.5 µM), inactives show at the highest dose activity change, negative = cytotoxicity, actives largely listed as cytotoxic; hit rate 0.48% among 43,000; AID 1508642, 2021; further: potency means the concentration at half of the fitted maximal effect; on the % scale 0 is the no-effect control and ±100 the full control effect; nearly all actives have a fitted effect of over 65% in size
#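 CellTiter-Glo counter-screen, qHTS, 1536-well. Cells: S16(c9) Pmp22-F2sN, 500-1,000/well in DMEM + 10% FBS. Cpd 23 nL pin transfer, 24 h, 37C/5% CO2. Read: luminescence, CCD imager.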
# SKOV3 invasion = Primary qHTS assay for Inhibitors of ovarian cancer metastasis using an organotypic tumor microenvironment (TME) model; Potency, µM (series often up to 45.8 µM), for the others: at the highest dose activity change, negative = inhibition, most hits filed as inhibitors; AID 1963576, 2024; SKOV3ip1-GFP adhesion/invasion on 3D omental model, fluorescence; hit rate 0.1% among 46,000;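 further: potency means the concentration at half of the fitted maximal effect; plate controls were DMSO wells for no effect and tomatine positive control wells for full effect; nearly all actives have a fitted effect of over 65% in size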
#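 Primary human omental fibroblast/mesothelial 3D culture pre-formed 48 h. SKOV3ip1-GFP cells added with compounds (0.36-46 umol/L), incubated 2 h RT/16 h 37 C, fixed; GFP cells quantified at 488/509 nm.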
# mTORC1 inh = Acumen qHTS Assay for Inhibitors of the mTORC1 Signaling Pathway in MEF (Tsc2-/-, p53-/-) Cells: Sytravon; Tsc2-/- p53-/- MEF, phospho-rpS6 immunofluorescence/PI, 24 h; Potency, µM (top dose mostly 38.3 µM), inactives show at the top dose activity change, negative = inhibition, usual class: inhibitors; hit rate 0.78% among 44,000; AID 493208, 2011;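 further: potency means the concentration at half of the fitted maximal effect; plate controls were DMSO for no effect and rapamycin for full effect; nearly all actives have a fitted effect of over 50% in size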
#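 Immunofluorescence of rpS6 phosphorylation in Tsc2-/-, p53-/- MEFs after 24 h compound exposure, normalized to propidium iodide signal. Activity is expressed as % positive cells, thresholded with 7.5 nM rapamycin.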
# p53null 32C kill = qHTS Screen for Compounds that Selectively Target Cancer Cells with p53 Mutations: Cytotoxicity of p53 Null Cells at the Permissive Temperature. H1299-neo p53 null cells, ATP luminescence, 24 h, 32C. Potency, µM (titrated, usually from 46.1 µM), for the others: at the highest dose activity change, negative = cytotoxicity, actives largely listed as cytotoxic. hit rate 0.62% among 55,000. AID 903, 2007;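 further: potency means the concentration at half of the fitted maximal effect; 0% = DMSO only and -100% = full killing by 100 µM tamoxifen; nearly all actives have a fitted effect of over 55% in size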
#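 Overnight 37C seeding (600 cells/well) of H1299-neo preceded a 24 hr, 32C exposure to compounds up to 46 uM. ATP levels, read by luminescence after 20 min at RT, indicated surviving cells.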
# NLuc sat counter = Biochemical NLuc saturation counterscreen for small molecule modulators of PMP22 gene expression - Nano-Glo assay | shares compounds with PMP22 txn | Secreted NLuc enzyme (filtered S16 cell medium), Nano-Glo luminescence | Potency, µM (titrated, usually from 57.5 µM), for the others: at the highest dose activity change, negative = inhibition, usual class: inhibitors | hit rate 4% among 690 | AID 1508638, 2021; further: potency means the concentration at half of the fitted maximal effect; on the % scale 0 is the no-effect control and ±100 the full control effect
# NLuc Km ctr = Biochemical coelenterazine-based NLuc counterscreen for small molecule modulators of PMP22 gene expression - Km assay; Potency, µM (series often up to 57.5 µM), without a hit: at the highest dose activity change, negative = inhibition, most hits filed as inhibitors; AID 1508639, 2021; hit rate 5% among 690; secreted NLuc enzyme, coelenterazine luminescence, Km conditions; shares compounds with PMP22 txn; further: potency means the concentration at half of the fitted maximal effect; on the % scale 0 is the no-effect control and ±100 the full control effect
# FLuc counter = Biochemical FLuc counterscreen for small molecule modulators of PMP22 gene expression | shares compounds with PMP22 txn | purified P. pyralis FLuc, luminescence, 10 min | Potency, µM (titrated, usually from 57.5 µM), without a hit: top-dose activity, negative = inhibition, most hits filed as inhibitors | 690 tested, under 10 active | AID 1508640, 2021; further: % of control where 0% means no effect
# Target sequence (P08659 whole entry, looked up): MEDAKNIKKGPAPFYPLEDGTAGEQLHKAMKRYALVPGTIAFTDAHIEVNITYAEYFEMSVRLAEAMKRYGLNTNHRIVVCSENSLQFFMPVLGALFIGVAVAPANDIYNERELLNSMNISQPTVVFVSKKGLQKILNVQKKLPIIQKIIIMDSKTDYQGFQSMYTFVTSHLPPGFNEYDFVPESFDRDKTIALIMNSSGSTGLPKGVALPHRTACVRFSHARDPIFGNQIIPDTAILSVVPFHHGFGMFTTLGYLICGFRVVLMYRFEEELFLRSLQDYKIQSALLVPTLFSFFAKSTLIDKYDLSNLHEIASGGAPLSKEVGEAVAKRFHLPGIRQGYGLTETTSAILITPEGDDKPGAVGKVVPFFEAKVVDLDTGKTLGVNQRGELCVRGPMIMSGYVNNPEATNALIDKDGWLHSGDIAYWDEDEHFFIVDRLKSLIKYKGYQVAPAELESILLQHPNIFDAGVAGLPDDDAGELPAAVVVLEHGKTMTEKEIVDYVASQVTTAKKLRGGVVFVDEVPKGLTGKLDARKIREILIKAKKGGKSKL
# S16 F2sN tox cnf = Cell viability qHTS assay in S16 Pmp22-F2sN cells - Confirmatory screen. shares compounds with PMP22 txn. S16 Schwann cells viability, CellTiter-Glo ATP luminescence, 24 h. Potency, µM (highest dose often 57.5 µM), inactives show top-dose activity change, negative = viability loss, usual class: cytotoxic. hit rate 7% among 690. AID 1508641, 2021; further: potency means the concentration at half of the fitted maximal effect; on the % scale 0 is the no-effect control and ±100 the full control effect
# PMP22 txn cnf = Cell-based coincidence reporter assay to measure PMP22 gene transcription in S16 Pmp22-F2sN cells - Confirmatory screen; shares compounds with PMP22 txn; S16 Schwann cells Pmp22-F2sN, dual luciferase, 24 h; Potency, µM (series often up to 57.5 µM), inactives show at the highest dose activity change, negative = inhibition, hits mostly inhibitors; hit rate 22% among 690; AID 1508646, 2021; active means clear falling dose curves in both reporters; inconclusive means both reporters move, but less clearly or upward; inactive means either reporter flat; the % is the FLuc reporter signal; further: potency means the concentration at half of the fitted maximal effect
# PMP22 prot conf = Cell-based HiBiT reporter assay to measure PMP22 protein expression in S16 Pmp22-HiBiT cells - Confirmatory screen. shares compounds with PMP22 txn. 95 tested, under 10 active. S16 Schwann cells Pmp22-HiBiT, luminescence, 48 h. Potency, µM (doses to about 27.9 µM), inactives show at the highest dose activity change, negative = inhibition, hits mostly inhibitors. AID 1508647, 2021
# Target sequence (P25094 whole entry, looked up): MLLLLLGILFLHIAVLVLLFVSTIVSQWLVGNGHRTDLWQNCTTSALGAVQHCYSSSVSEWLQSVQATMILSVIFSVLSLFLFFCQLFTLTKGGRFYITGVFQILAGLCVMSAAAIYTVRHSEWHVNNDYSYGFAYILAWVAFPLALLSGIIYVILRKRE
# * marks the source's active call; other numbers are inactive results; i = inactive; ? = inconclusive; . = no result shown. A selection: hits, their analogues and other compounds. The true share with any hit is near 3.1%. Unless noted, the call rests on the fitted dose curve; in most records, active means well fitted curve in the direction sought with a large enough effect; inconclusive means small, poorly fitted or top-dose-only effect, or another doubt; inactive means no such curve, though single readings can be large; an effect the other way counts as inactive or inconclusive.
SMILES,PMP22 txn,p53null 39C tox,S16 F2sN tox,SKOV3 invasion,mTORC1 inh,p53null 32C kill,NLuc sat counter,NLuc Km ctr,FLuc counter,S16 F2sN tox cnf,PMP22 txn cnf,others
O=C(NCCc1ccccc1)c1c[nH]c2ccc(S(=O)(=O)Nc3ccccc3F)cc2c1=O,?,-4%,-7%,1%,-9%,2%,-22%,-18%,-14%,-17%,-10%,
Cc1ccc(S(=O)(=O)Nc2cc3c(cc2N2CCOCC2)n(C)c(=O)n3C)cc1,.,-14%,.,i,-17%,-2%,.,.,.,.,.,
O=C(NC1CCN(Cc2ccccc2)CC1)c1ccc(Cn2c(=O)c3ccccc3n(Cc3ccccc3)c2=O)cc1,-32%,15%,6%,i,-8%,6%,.,.,.,.,.,
COc1ccc(OC)c(NC(=O)CSc2c3c(nc4ccccc24)CCCC3)c1,9.5µM*,98%,?,?,?,21%,?,?,4%,?,12µM*,PMP22 prot conf=?
O=C(Nc1ccc2oc(-c3ccc4ccccc4c3)nc2c1)c1cc(Br)ccc1Cl,?,-15%,-4%,?,16µM*,-4%,.,.,.,.,.,
COc1ccccc1-c1cc(C(F)(F)F)nc(S(=O)(=O)CCCC(=O)Nc2ccc(F)c(Cl)c2)n1,-3%,7%,8%,-3%,9%,9%,.,.,.,.,.,
Cc1c(/C=C(\C#N)C(=O)Nc2cccc(Cl)c2)c2ccccc2n1Cc1ccccc1Cl,?,-2%,-13%,-2%,22%,3%,-7%,-3%,-5%,6%,-14%,
COc1ccc(NC(=O)CSc2c3c(nc4ccc(Cl)cc24)CCCC3)cc1Cl,19µM*,21%,?,-12%,1%,12%,?,?,6%,?,?,
COc1cc(-c2noc(-c3ccc(NCc4ccco4)c([N+](=O)[O-])c3)n2)cc(OC)c1OC,3.2µM*,-9%,4%,11%,0%,1%,?,?,-1%,-12%,?,
Cc1cnc(Nc2ccc(CN3CCOCC3)cc2)nc1Nc1cccc(S(=O)(=O)NC(C)(C)C)c1,.,.,.,-23%,.,.,.,.,.,.,.,
CO[C@H]1/C=C\O[C@@]2(C)Oc3c(C)c(O)c4c(O)c(c5c(nc6cc(C)ccn65)c4c3C2=O)NC(=O)C(C)=CC=C[C@H](C)[C@H](O)[C@@H](C)[C@@H](O)[C@@H](C)[C@H](OC(C)=O)[C@H]1C,.,.,.,-15%,.,.,.,.,.,.,.,
CCc1ccc(-n2nc(CO)c(C(=O)NCC(c3ccccc3)c3ccccc3)n2)cc1,-27%,-14%,1%,-6%,2%,0%,.,.,.,.,.,
CCOc1ccccc1NC(=O)c1c(NC(=O)COc2ccccc2)sc2c1CCCCC2,13µM*,-13%,1%,-27%,-4%,-2%,0%,3%,-2%,7%,3%,
COc1ccc(Nc2ncc(C(=O)N3CCN(c4cccc(Cl)c4)CC3)c3ccccc23)cc1,14µM*,7%,-16%,6%,-18%,27%,?,1%,6%,-11%,?,
CC1(C)CC(O)CC(C)(C)N1[O],.,.,.,2%,.,.,.,.,.,.,.,
CC[C@@H]([C@H](C)O)n1ncn(-c2ccc(N3CCN(c4ccc(OCC5CO[C@@](Cn6cncn6)(c6ccc(F)cc6F)C5)cc4)CC3)cc2)c1=O (stereo partly specified),.,.,.,4%,.,.,.,.,.,.,.,
COc1ccc(CCN2CCC(CNC(=O)c3cnn(-c4ccccc4)c3C3CCN(C(=O)OC(C)(C)C)CC3)CC2)cc1,?,-10%,?,?,7%,16%,.,.,.,.,.,
CC(C)c1cc(C(C)C)c(CC(=O)NS(=O)(=O)Oc2c(C(C)C)cccc2C(C)C)c(C(C)C)c1,.,.,.,-11%,.,.,.,.,.,.,.,
CCCCCS(=O)(=O)c1oc(-c2cccs2)nc1S(=O)(=O)c1ccc(C)cc1,13µM*,9%,?,?,4%,19%,-9%,2%,-2%,?,17µM*,PMP22 prot conf=36%
CC(=O)c1cccc(NS(=O)(=O)c2ccc3[nH]c4c(c3c2)CCCCC4)c1,?,?,?,-11%,?,32%,.,.,.,.,.,
Cc1ccc(-n2nc3c(N4CCC(C(=O)NCCc5ccccc5C)CC4)nnc(C)c3c2C)cc1,9.5µM*,-8%,?,?,-1%,-1%,-16%,-4%,-9%,24µM*,?,
Cc1cc(N2CCCCC2)nc2ccc(NC(=O)c3ccc(F)cc3)cc12,-52%,.,-8%,-9%,0%,.,.,.,.,.,.,
CCOC(=O)c1c(C)oc2ccc(N(C(=O)Oc3ccccc3)S(=O)(=O)c3ccc(CC)cc3)cc12,?,53%,-2%,-5%,-4%,39%,.,.,.,.,.,
